Results from PubChem BioAssay AID1159580 (chemical genetic matrix, 2015).
About 2,000 (36%) of roughly 5,500 compounds were called active. Another 18% or so got no clear call; they are omitted. This is one part of the list. A number with no mark means an inactive call. Cut-off read from the data, not from the text of the source: active = normalized growth mostly below about 0.91 (no sharp cut-off); inconclusive = no clear call, values can overlap the other calls; inactive = mostly above about 0.92.

Assay: chemical genetic growth profiling, strain panel (AID 1159580);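 note: tested at 20 µM; growth read once vehicle control cultures reached saturation at 30 °C; 1 = growth at the plate median or of vehicle wells; lower values mean less growth of the strain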
Details: growth OD

With `COc1cc2ccc(=O)oc2c2ccoc12` the normalized growth (S. cerevisiae deletion strains, locus YJR066W, strain TOR1, active compounds read low) was 0.965, the normalized growth (S. cerevisiae deletion strains, locus YKL009W, strain mrt4, active compounds read low) was 0.902 and the normalized growth (S. cerevisiae deletion strains, locus YKL068W, active compounds read low) was 0.999. For the same compound, the normalized growth (S. cerevisiae deletion strains, locus YKL085W, strain MDH1 (second series), active compounds read low) was 0.999, the normalized growth (S. cerevisiae deletion strains, locus YKL085W, strain MDH1, active compounds read low) was 0.999 and the normalized growth (S. cerevisiae deletion strains, locus YKL160W, strain elf1, active compounds read low) was 0.894 (active). For the same compound, the normalized growth (S. cerevisiae deletion strains, locus YKR001C, strain vps1, active compounds read low) was 0.901, the normalized growth (S. cerevisiae deletion strains, locus YKR026C, strain gcn3, active compounds read low) was 0.999 and the normalized growth (S. cerevisiae deletion strains, locus YKR091W, strain srl3, active compounds read low) was 0.998. For the same compound, the normalized growth (S. cerevisiae deletion strains, locus YLL001W, strain dnm1, active compounds read low) was 0.87 (active), the normalized growth (S. cerevisiae deletion strains, locus YLL026W, active compounds read low) was 0.982 and the normalized growth (S. cerevisiae deletion strains, locus YLL041C, strain sdh2, active compounds read low) was 0.991. For the same compound, the normalized growth (S. cerevisiae deletion strains, locus YLR027C, strain aat2, active compounds read low) was 0.911 (active), the normalized growth (S. cerevisiae deletion strains, locus YLR039C, strain RIC1, active compounds read low) was 1.09 and the normalized growth (S. cerevisiae deletion strains, locus YLR058C, strain SHM2, active compounds read low) was 0.987. The normalized growth (S. cerevisiae deletion strains, locus YLR102C, strain apc9, active compounds read low) was 1.01, the normalized growth (S. cerevisiae deletion strains, locus YLR113W, strain HOG1, active compounds read low) was 1.09 and the normalized growth (S. cerevisiae deletion strains, locus YLR221C, strain rsa3, active compounds read low) was 0.873 (active). The normalized growth (S. cerevisiae deletion strains, locus YLR258W, strain gsy2, active compounds read low) was 0.87 (active), the normalized growth (S. cerevisiae deletion strains, locus YLR262C, strain YPT6 (second series), active compounds read low) was 0.948 and the normalized growth (S. cerevisiae deletion strains, locus YLR262C, strain YPT6, active compounds read low) was 1.06. For the same compound, the normalized growth (S. cerevisiae deletion strains, locus YLR268W, strain sec22, active compounds read low) was 0.97, the normalized growth (S. cerevisiae deletion strains, locus YLR320W, strain mms22, active compounds read low) was 0.752 (active) and the normalized growth (S. cerevisiae deletion strains, locus YLR342W, strain FKS1, active compounds read low) was 1.01. For the same compound, the normalized growth (S. cerevisiae deletion strains, locus YLR357W, strain rsc2, active compounds read low) was 1.16 [resistant] (active), the normalized growth (S. cerevisiae deletion strains, locus YLR370C, strain arc18, active compounds read low) was 0.982 and the normalized growth (S. cerevisiae deletion strains, locus YLR371W, strain rom2, active compounds read low) was 0.947. The normalized growth (S. cerevisiae deletion strains, locus YLR384C, strain iki3, active compounds read low) was 0.986, the normalized growth (S. cerevisiae deletion strains, locus YLR418C, strain cdc73, active compounds read low) was 0.918 and the normalized growth (S. cerevisiae deletion strains, locus YML016C, strain PPZ1, active compounds read low) was 0.991. The normalized growth (S. cerevisiae deletion strains, locus YML032C, strain rad52, active compounds read low) was 0.737 (active), the normalized growth (S. cerevisiae deletion strains, locus YML120C, strain ndi1, active compounds read low) was 0.844 (active) and the normalized growth (S. cerevisiae deletion strains, locus YML124C, strain tub3, active compounds read low) was 1. The normalized growth (S. cerevisiae deletion strains, locus YMR058W, strain fet3, active compounds read low) was 0.941, the normalized growth (S. cerevisiae deletion strains, locus YMR078C, strain ctf18, active compounds read low) was 0.977 and the normalized growth (S. cerevisiae deletion strains, locus YMR125W, strain sto1, active compounds read low) was 1.02. The normalized growth (S. cerevisiae deletion strains, locus YMR129W, active compounds read low) was 0.971, the normalized growth (S. cerevisiae deletion strains, locus YMR205C, strain PFK2, active compounds read low) was 0.993 and the normalized growth (S. cerevisiae deletion strains, locus YMR223W, strain ubp8, active compounds read low) was 0.937. It also gave a normalized growth (S. cerevisiae deletion strains, locus YMR231W, strain pep5, active compounds read low) of 0.98, a normalized growth (S. cerevisiae deletion strains, locus YMR263W, strain SAP30, active compounds read low) of 0.976 and a normalized growth (S. cerevisiae deletion strains, locus YMR307W, strain GAS1, active compounds read low) of 1.09. The normalized growth (S. cerevisiae deletion strains, locus YNL067W, strain RPL9B, active compounds read low) was 0.977, the normalized growth (S. cerevisiae deletion strains, locus YNL071W, strain lat1, active compounds read low) was 0.913 (active) and the normalized growth (S. cerevisiae deletion strains, locus YNL128W, strain TEP1, active compounds read low) was 0.871. For the same compound, the normalized growth (S. cerevisiae deletion strains, locus YNL183C, strain NPR1, active compounds read low) was 0.977, the normalized growth (S. cerevisiae deletion strains, locus YNL209W, strain ssb2, active compounds read low) was 0.919 (active) and the normalized growth (S. cerevisiae deletion strains, locus YNL233W, strain BNI4, active compounds read low) was 0.982. The normalized growth (S. cerevisiae deletion strains, locus YNL248C, strain rpa49, active compounds read low) was 0.458 (active), the normalized growth (S. cerevisiae deletion strains, locus YNL250W, strain rad50, active compounds read low) was 0.856 (active) and the normalized growth (S. cerevisiae deletion strains, locus YNL271C, strain bni1, active compounds read low) was 0.956. The normalized growth (S. cerevisiae deletion strains, locus YNL298W, strain CLA4, active compounds read low) was 0.954, the normalized growth (S. cerevisiae deletion strains, locus YNL307C, strain MCK1, active compounds read low) was 1.01 and the normalized growth (S. cerevisiae deletion strains, locus YNL322C, strain KRE1 (second series), active compounds read low) was 0.793 (active). For the same compound, the normalized growth (S. cerevisiae deletion strains, locus YNR049C, strain mso1, active compounds read low) was 1.02, the normalized growth (S. cerevisiae deletion strains, locus YNR052C, strain pop2, active compounds read low) was 0.925 and the normalized growth (S. cerevisiae deletion strains, locus YOL012C, strain htz1) was 0.781. For the same compound, the normalized growth (S. cerevisiae deletion strains, locus YOL147C, strain pex11, active compounds read low) was 0.981, the normalized growth (S. cerevisiae deletion strains, locus YOR001W, strain rrp6, active compounds read low) was 0.732 (active) and the normalized growth (S. cerevisiae deletion strains, locus YOR061W, strain CKA2, active compounds read low) was 1. For the same compound, the normalized growth (S. cerevisiae deletion strains, locus YOR069W, strain VPS5, active compounds read low) was 0.988, the normalized growth (S. cerevisiae deletion strains, locus YOR070C, strain gyp1, active compounds read low) was 0.966 and the normalized growth (S. cerevisiae deletion strains, locus YOR080W, strain dia2, active compounds read low) was 0.891 (active). The normalized growth (S. cerevisiae deletion strains, locus YOR083W, strain WHI5, active compounds read low) was 0.801 (active), the normalized growth (S. cerevisiae deletion strains, locus YOR106W, strain vam3, active compounds read low) was 0.755 (active) and the normalized growth (S. cerevisiae deletion strains, locus YOR136W, strain idh2, active compounds read low) was 0.971. For the same compound, the normalized growth (S. cerevisiae deletion strains, locus YOR144C, strain elg1, active compounds read low) was 0.986, the normalized growth (S. cerevisiae deletion strains, locus YOR184W, strain ser1, active compounds read low) was 0.994 and the normalized growth (S. cerevisiae deletion strains, locus YOR231W, strain MKK1, active compounds read low) was 0.991. For the same compound, the normalized growth (S. cerevisiae deletion strains, locus YOR265W, strain rbl2, active compounds read low) was 0.952, the normalized growth (S. cerevisiae deletion strains, locus YOR270C, strain vph1, active compounds read low) was 0.814 and the normalized growth (S. cerevisiae deletion strains, locus YOR290C, strain snf2, active compounds read low) was 0.821 (active). For the same compound, the normalized growth (S. cerevisiae deletion strains, locus YOR316C, strain cot1, active compounds read low) was 0.981, the normalized growth (S. cerevisiae deletion strains, locus YPL051W, strain arl3, active compounds read low) was 0.863 (active) and the normalized growth (S. cerevisiae deletion strains, locus YPL078C, strain atp4, active compounds read low) was 0.858 (active). The normalized growth (S. cerevisiae deletion strains, locus YPL106C, strain sse1, active compounds read low) was 0.748 (active), the normalized growth (S. cerevisiae deletion strains, locus YPL240C, strain hsp82, active compounds read low) was 0.965 and the normalized growth (S. cerevisiae deletion strains, locus YPL241C, strain CIN2, active compounds read low) was 0.997. For the same compound, the normalized growth (S. cerevisiae deletion strains, locus YPL256C, strain CLN2, active compounds read low) was 1.06, the normalized growth (S. cerevisiae deletion strains, locus YPR119W, strain clb2, active compounds read low) was 0.99 and the normalized growth (S. cerevisiae deletion strains, locus YPR141C, strain kar3, active compounds read low) was 1. For the same compound, the normalized growth (S. cerevisiae deletion strains, locus YPR163C, strain tif3, active compounds read low) was 0.884 (active), the normalized growth (S. cerevisiae deletion strains, locus YPR167C, strain met16, active compounds read low) was 0.97 and the normalized growth (S. cerevisiae deletion strains, strain wtn01, active compounds read low) was 0.969. It also gave a normalized growth (S. cerevisiae strains, strain wild type, active compounds read low) of 1.02.
